Laboratory results from PubChem BioAssay (Tox21).
Values joined by “and” are separate entries in the source; they are usually repeats but may differ in a detail not shown here. Equal entries are not always repeated. Results filed as inconclusive are left out. Entries that show only a call come without a potency. More than one record can exist for a structure, and the calls need not agree. Active and inactive are the calls of the source. Unless noted, the call rests on the fitted dose curve.

How the values were obtained:
[1] = Nuclear factor erythroid 2-related factor 2/antioxidant responsive element (Nrf2/ARE) small molecule agonists: qHTS cell viability counter screen in human keratinocytes (AID 1919968; active means well fitted curve in the direction sought with a large enough effect in the repeat runs; an effect the other way counts as inactive or inconclusive; further: nearly all actives have a fitted effect of over 55% in size; further: potency means the concentration at half of the fitted maximal effect)
How it was run: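 Seed 1,500 KeratinoSens cells per well, then incubate 5 h at 37 C/5% CO2. Add compounds in DMSO and incubate 23 h. Add CellTiter-Fluor, wait 1 h and read fluorescence.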

[2] = Nuclear factor erythroid 2-related factor 2/antioxidant responsive element (Nrf2/ARE) small molecule agonists: luciferase reporter gene qHTS assay in human keratinocytes (AID 1919969); further: nearly all actives have a fitted effect of over 35% in size
[3] = molecular target: Gonadotropin-releasing hormone receptor (Homo sapiens) (UniProt P30968); experiment: Human gonadotropin-releasing hormone receptor (GnRHR) small molecule agonists, calcium flux assay in GnRHR-HEK293 cells (AID 1920063); further: nearly all actives have a fitted effect of over 35% in size
How it was run: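 Cells: HEK293 stably expressing human GnRHR. Steps: overnight (18 h) culture, 1 h calcium dye loading at 37 C, compound addition, kinetic fluorescence read at 480/540 nm. Each compound tested at 15 concentrations in triplicate.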

[4] = molecular target: KiSS-1 receptor (Homo sapiens) (UniProt Q969F8); experiment: Human kisspeptin (KISS1R) small molecule agonists, calcium flux assay in KISS1R-HEK293 cells (AID 1920064; active means well fitted curve in the direction sought with a large enough effect in the repeat runs; an effect the other way counts as inactive or inconclusive)
How it was run: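 Cells plated and incubated 18 h; dye added, 1 h at 37 C; compounds in DMSO pinned in; signal read at 480/540 nm every second for 3 min. Each compound tested at 15 concentrations in triplicate.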

[5] = G protein-coupled receptor (GPCR) small molecule agonists, calcium flux assay: HEK293 wild type cell line counter screen (AID 1920065)
How it was run: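 Counter-screen of the Tox21 10K library for non-specific calcium release: dye-loaded cells received compounds in DMSO and were monitored by kinetic fluorescence (480/540 nm, 3 min). Fifteen concentrations, run in triplicate.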

[6] = p53 small molecule agonists, cell-based qHTS assay with human liver microsomes (AID 1963577);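 further: p53 response element beta-lactamase reporter cells with liver microsomes plus NADPH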
How it was run: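 HLM-supplemented p53RE-bla reporter assay: 16 h compound exposure at 37 C, microsomes and NADPH each 0.5 mg/mL final, read by fluorescence intensity.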

[7] = p53 small molecule agonists, cell-based qHTS assay with rat liver microsomes (AID 1963578)
How it was run: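 Quantitative HTS of the Tox21 10K library: p53RE-bla cells, rat liver microsomes plus NADPH at 0.5 mg/mL final each, 16 h at 37 C, beta-lactamase fluorescence detection.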

[8] = p53 small molecule agonists, cell-based qHTS assay with human liver microsomes: qHTS cell viability counter screen (AID 1963579); further: nearly all actives have a fitted effect of over 45% in size
How it was run: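 Viability of p53RE-bla cells is measured as CellTiter-Glo luminescence following a 16 h, 37 C incubation with compound, liver microsomes from human donors and NADPH.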

[9] = p53 small molecule agonists, cell-based qHTS assay with rat liver microsomes: qHTS cell viability counter screen (AID 1963580); further: nearly all actives have a fitted effect of over 45% in size
How it was run: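 Viability is assessed in parallel with the p53 reporter read: HCT-116 p53RE-bla cells receive compounds plus rat microsomes and NADPH (0.5 mg/mL final apiece), incubate 16 h at 37 C, and then CellTiter-Glo luminescence is recorded.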

[10] = p53 small molecule agonists, cell-based qHTS assay: qHTS cell viability counter screen (AID 1963581); further: nearly all actives have a fitted effect of over 45% in size
How it was run: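 Cells: HCT-116 with p53 response element-driven beta-lactamase. Treatment: 16 h, 37 C, compounds in DMSO. Read: CellTiter-Glo luminescence after 30 min RT.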

[11] = p53 small molecule agonists, cell-based qHTS assay (AID 1963582; active means well fitted activation curve with a large enough effect in the signal ratio in the repeat runs, not every such curve was filed as active; the % refers to the signal ratio)
How it was run: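 Quantitative HTS in p53RE-bla cells: after a 5 h settling period, compounds delivered in DMSO were left on cells for 16 h at 37 C, and reporter induction was measured as fluorescence following 2 h substrate loading.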

[12] = molecular target: 5-hydroxytryptamine receptor 2A (Homo sapiens) (UniProt P28223); experiment: 5-hydroxytryptamine receptor 2A (HTR2A) small molecule antagonists, cell-based qHTS assay (AID 1963586); further: nearly all actives have a fitted effect of over 45% in size; further: potency means the concentration at half of the fitted maximal effect
How it was run: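 Antagonist-mode intracellular calcium assay: DOI (4 nM) added after 5 min compound pre-incubation at room temperature to dye-loaded HTR2A-CHO cells. Fluorescence followed for 3 min, sampled every second.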

[13] = molecular target: 5-hydroxytryptamine receptor 2A (Homo sapiens) (UniProt P28223); experiment: 5-hydroxytryptamine receptor 2A (HTR2A) small molecule agonists, cell-based qHTS assay (AID 1963587); further: nearly all actives have a fitted effect of over 30% in size
How it was run: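 CHO cells stably expressing human HTR2A, plated 18 h, loaded with calcium dye 1 h at 37 C. Agonist mode: compounds added and intracellular calcium fluorescence recorded kinetically for 2 min at 1 sec intervals.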

[14] = molecular target: Muscarinic acetylcholine receptor M1 (Homo sapiens) (UniProt P11229); experiment: Cholinergic receptor muscarinic 1 (CHRM1) small molecule antagonists, cell-based qHTS assay (AID 1963588); further: nearly all actives have a fitted effect of over 40% in size
How it was run: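 CHRM1-CHO calcium-flux assay, antagonist mode. Cells were seeded 18 h, dye-loaded 1 h at 37 C and given compound for 5 min at RT, then acetylcholine was added at 50nM. FDSS fluorescence was read 3 min; 15 concentrations, three runs.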

[15] = molecular target: Muscarinic acetylcholine receptor M1 (Homo sapiens) (UniProt P11229); experiment: Cholinergic receptor muscarinic 1 (CHRM1) small molecule agonists, cell-based qHTS assay (AID 1963589); further: nearly all actives have a fitted effect of over 35% in size
How it was run: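 Agonist-mode qHTS in CHO cells stably carrying human muscarinic M1. Intracellular calcium is tracked by fluorescence every second after compound transfer; each compound runs at 15 concentrations in three independent runs.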

[16] = cAMP Responsive Elements (CRE) small molecule agonists, cell-based qHTS assay (AID 1963590)
How it was run: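 Agonist mode qHTS in CRE-bla HEK 293T cells: compounds dosed from DMSO for 3 h at 37 C/5% CO2, followed by LiveBLAzer B/G FRET substrate for 2 h at room temperature.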

[17] = molecular target: Beta-2 adrenergic receptor (Homo sapiens) (UniProt P07550); experiment: Adrenergic beta2 receptor (ADRB2) small molecule antagonists, cell-based qHTS assay (AID 1963592); further: series mostly up to about 92 µM; nearly all actives have a fitted effect of over 50% in size
How it was run: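 Cells (CHO, stable ADRB2 overexpression) incubated 18-20hr at 37C; compounds added from DMSO; agonist mix (1nM isoproterenol, 100uM IBMX, 25uM Ro-20-1724) added; 0.5hr RT; d2-cAMP and anti-cAMP-cryptate added; 1hr RT; 665/615 nm read.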

[18] = molecular target: D(2) dopamine receptor (Homo sapiens) (UniProt P14416); experiment: Dopamine D2 receptor (DRD2) small molecule agonists, cell-based qHTS assay (AID 1963594); further: nearly all actives have a fitted effect of over 35% in size
How it was run: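 HEK293 cells stably expressing human DRD2, pre-treated with PDE inhibitor Ro20-1724 (0.1 mM final) and compound 10 min at room temperature, then stimulated with NKH477 (200nM […]) for 30 min. cAMP read by HTRF (665/620 nm).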

[19] = molecular target: D(2) dopamine receptor (Homo sapiens) (UniProt P14416); experiment: Dopamine D2 receptor (DRD2) small molecule antagonists, cell-based qHTS assay (AID 1963595; active means well fitted inhibition curve with a large enough effect in the signal ratio in the repeat runs, with a control signal flat; the % refers to the signal ratio)
How it was run: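 Antagonism was scored as restored cAMP in HEK293-DRD2 cells. These cells were stimulated with 200 nM NKH477 and 12 nM quinpirole for 30 min at room temperature, in the presence of 0.1 mM Ro20-1724.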

[20] = cAMP Responsive Elements (CRE) small molecule antagonists, cell-based qHTS assay (AID 1963591; active means well fitted inhibition curve with a large enough effect in the signal ratio in the repeat runs, not every such curve was filed as active; the % refers to the signal ratio)
How it was run: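 Antagonist mode: test compounds are co-incubated with the adenylyl cyclase activator NKH477 (0.25 uM final) on CRE-bla HEK293T cells for 3 h at 37 °C, followed by LiveBLAzer substrate loading.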

Sequence of KiSS-1 receptor (Homo sapiens) (Q969F8 whole entry, looked up): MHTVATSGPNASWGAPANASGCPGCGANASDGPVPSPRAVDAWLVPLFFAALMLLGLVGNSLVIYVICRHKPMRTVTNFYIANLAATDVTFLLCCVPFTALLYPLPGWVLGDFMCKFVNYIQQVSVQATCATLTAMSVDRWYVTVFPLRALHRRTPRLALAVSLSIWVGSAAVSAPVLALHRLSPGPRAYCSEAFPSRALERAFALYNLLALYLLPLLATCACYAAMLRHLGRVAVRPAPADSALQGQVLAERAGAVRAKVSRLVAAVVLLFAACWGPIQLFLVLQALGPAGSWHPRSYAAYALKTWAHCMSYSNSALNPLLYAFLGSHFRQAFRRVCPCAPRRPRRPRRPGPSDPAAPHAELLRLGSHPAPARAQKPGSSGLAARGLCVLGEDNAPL
Sequence of 5-hydroxytryptamine receptor 2A (Homo sapiens) (P28223 whole entry, looked up): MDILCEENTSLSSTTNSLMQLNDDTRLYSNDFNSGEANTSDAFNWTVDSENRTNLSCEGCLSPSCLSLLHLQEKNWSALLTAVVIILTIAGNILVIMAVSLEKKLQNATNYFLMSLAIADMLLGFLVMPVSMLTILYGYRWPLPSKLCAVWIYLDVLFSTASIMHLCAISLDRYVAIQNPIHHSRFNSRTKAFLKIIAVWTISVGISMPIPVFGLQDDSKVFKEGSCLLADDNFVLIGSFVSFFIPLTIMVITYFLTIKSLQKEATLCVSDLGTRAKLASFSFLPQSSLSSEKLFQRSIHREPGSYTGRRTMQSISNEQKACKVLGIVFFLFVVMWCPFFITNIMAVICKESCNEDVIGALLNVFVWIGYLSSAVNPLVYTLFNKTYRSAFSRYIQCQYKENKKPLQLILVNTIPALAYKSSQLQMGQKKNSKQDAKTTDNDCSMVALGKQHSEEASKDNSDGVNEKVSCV
Sequence of Gonadotropin-releasing hormone receptor (Homo sapiens) (P30968 whole entry, looked up): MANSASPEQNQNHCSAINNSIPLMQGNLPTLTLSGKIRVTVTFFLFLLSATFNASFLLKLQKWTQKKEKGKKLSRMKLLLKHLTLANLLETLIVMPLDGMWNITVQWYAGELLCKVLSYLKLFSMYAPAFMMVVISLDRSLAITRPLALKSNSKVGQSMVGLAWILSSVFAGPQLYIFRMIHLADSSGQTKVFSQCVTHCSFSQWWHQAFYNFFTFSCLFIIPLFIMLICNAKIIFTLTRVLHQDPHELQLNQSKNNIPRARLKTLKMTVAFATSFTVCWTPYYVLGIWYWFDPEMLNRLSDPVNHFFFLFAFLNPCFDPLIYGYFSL
Sequence of D(2) dopamine receptor (Homo sapiens) (P14416 whole entry, looked up): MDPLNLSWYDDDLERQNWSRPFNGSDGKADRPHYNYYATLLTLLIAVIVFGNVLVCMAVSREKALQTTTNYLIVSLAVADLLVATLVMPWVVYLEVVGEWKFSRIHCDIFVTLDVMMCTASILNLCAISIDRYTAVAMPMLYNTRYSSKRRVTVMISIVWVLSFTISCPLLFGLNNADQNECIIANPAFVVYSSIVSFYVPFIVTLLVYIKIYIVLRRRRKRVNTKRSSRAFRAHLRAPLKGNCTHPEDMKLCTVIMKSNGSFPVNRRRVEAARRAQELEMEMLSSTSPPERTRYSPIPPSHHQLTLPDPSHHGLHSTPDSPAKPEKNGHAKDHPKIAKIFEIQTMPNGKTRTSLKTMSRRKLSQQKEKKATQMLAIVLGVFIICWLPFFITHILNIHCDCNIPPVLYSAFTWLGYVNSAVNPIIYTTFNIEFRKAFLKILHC
Sequence of Muscarinic acetylcholine receptor M1 (Homo sapiens) (P11229 whole entry, looked up): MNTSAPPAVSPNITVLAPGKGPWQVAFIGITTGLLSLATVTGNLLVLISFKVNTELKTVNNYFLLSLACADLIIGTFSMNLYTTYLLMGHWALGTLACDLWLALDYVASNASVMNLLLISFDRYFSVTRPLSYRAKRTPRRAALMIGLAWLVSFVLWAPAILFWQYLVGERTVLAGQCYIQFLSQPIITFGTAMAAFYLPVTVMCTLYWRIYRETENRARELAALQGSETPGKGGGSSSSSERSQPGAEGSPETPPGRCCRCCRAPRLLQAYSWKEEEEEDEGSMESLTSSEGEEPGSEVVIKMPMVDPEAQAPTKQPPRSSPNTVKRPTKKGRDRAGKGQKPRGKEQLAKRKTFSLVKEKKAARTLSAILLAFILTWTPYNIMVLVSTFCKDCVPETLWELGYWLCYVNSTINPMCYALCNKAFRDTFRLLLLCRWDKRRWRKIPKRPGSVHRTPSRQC
Sequence of Beta-2 adrenergic receptor (Homo sapiens) (P07550 whole entry, looked up): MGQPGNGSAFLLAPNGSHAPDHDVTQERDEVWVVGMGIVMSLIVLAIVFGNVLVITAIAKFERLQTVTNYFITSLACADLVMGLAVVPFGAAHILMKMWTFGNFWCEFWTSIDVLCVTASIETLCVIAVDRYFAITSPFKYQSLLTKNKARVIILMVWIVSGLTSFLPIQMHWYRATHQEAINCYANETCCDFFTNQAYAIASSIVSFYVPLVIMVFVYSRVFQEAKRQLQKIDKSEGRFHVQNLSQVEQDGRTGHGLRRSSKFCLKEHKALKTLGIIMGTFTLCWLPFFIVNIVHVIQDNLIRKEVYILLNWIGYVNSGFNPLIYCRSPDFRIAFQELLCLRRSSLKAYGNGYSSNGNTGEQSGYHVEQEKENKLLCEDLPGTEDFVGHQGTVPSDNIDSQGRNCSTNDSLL

Row | SMILES | Potency [1] | Potency [2] | Potency [3] | Potency [4] | Potency [5] | Potency [6] | Potency [7] | Potency [8] | Potency [9] | Potency [10] | Potency [11] | Potency [12] | Potency [13] | Potency [14] | Potency [15] | Potency [16] | Potency [17] | Potency [18] | Potency [19] | Potency [20]
1 | CCCCOC(=O)C(=O)OCCCC | inactive | inactive | inactive | inactive | inactive | inactive | inactive | inactive | inactive | inactive | inactive | inactive | inactive | inactive | inactive | inactive | inactive | inactive | inactive | 
2 | CC(C)c1ccc2c(C(C)C)cc(C(C)C)c(S(=O)(=O)O)c2c1 | inactive | inactive | inactive | inactive | inactive | inactive | inactive | inactive | inactive | inactive | inactive | inactive | inactive | inactive | inactive | inactive | inactive | inactive |  | 
3 | CCCCCCOC(=O)c1ccccc1O | inactive | inactive | inactive | inactive | inactive | inactive | inactive | inactive | inactive | inactive | inactive | inactive | inactive | inactive | inactive | inactive |  | inactive | inactive | inactive
4 | CN1CCc2cccc3c2[C@H]1Cc1ccc(O)c(O)c1-3 | 30.9 µM (active) and 22.8 µM (active) | inactive | inactive | inactive | inactive | inactive | inactive | inactive | inactive | inactive | inactive | 1.51 µM (active) and inactive | inactive | inactive | inactive | inactive |  |  | inactive | inactive
5 | OC[C@H]1O[C@H](O[C@H]2O[C@H](CO)[C@@H](O)[C@H](O)[C@H]2O)[C@H](O)[C@@H](O)[C@@H]1O | inactive | inactive | inactive | inactive | inactive | inactive | inactive | inactive | inactive | inactive | inactive | inactive | inactive | inactive | inactive | inactive | inactive | inactive | inactive | 
6 | Cc1cc(CCC(=O)OCCOCCOCCOC(=O)CCc2cc(C)c(O)c(C(C)(C)C)c2)cc(C(C)(C)C)c1O | inactive | inactive | inactive | inactive | inactive | inactive | inactive | inactive | inactive | inactive | inactive | inactive | inactive | inactive | inactive | inactive |  | inactive | inactive | inactive
7 | CC(=O)c1ccc(O)c(C(N)=O)c1 | inactive | inactive | inactive | inactive | inactive | inactive | inactive | inactive | inactive | inactive | inactive | inactive | inactive | inactive | inactive | inactive |  | inactive | inactive | inactive
8 | CC(C)CCOC(=O)c1ccccc1 | inactive | inactive | inactive | inactive | inactive | inactive | inactive | inactive | inactive | inactive | inactive | inactive | inactive | inactive | inactive | inactive | inactive |  | inactive | inactive
9 | CC1(C)C(O)C(C)(C)C1O (stereo not drawn) | inactive | inactive | inactive | inactive | inactive | inactive | inactive | inactive | inactive | inactive | inactive | inactive | inactive | inactive | inactive | inactive | inactive | inactive | inactive | 
10 | CCOCCC(=O)OCC | inactive | inactive | inactive | inactive | inactive | inactive | inactive | inactive | inactive | inactive | inactive | inactive | inactive | inactive | inactive | inactive | inactive |  | inactive | inactive
11 | CC(=O)N[C@H]1[C@H]([C@H](O)[C@H](O)CO)OC(C(=O)O)=C[C@@H]1N=C(N)N | inactive | inactive | inactive | inactive | inactive | inactive | inactive | inactive | inactive | inactive | inactive | inactive | inactive | inactive | inactive | inactive | inactive | inactive | inactive | 
12 | OCC1CC2CC1C1CCC(CO)C21 (stereo not drawn) | inactive | inactive | inactive | inactive | inactive | inactive | inactive | inactive | inactive | inactive | inactive | inactive | inactive | inactive | inactive | inactive | inactive | inactive | inactive | 
13 | O=c1[nH][nH]c(=O)c2cc([N+](=O)[O-])ccc12 | inactive | inactive | inactive | inactive | inactive | inactive | inactive | inactive | inactive | inactive | inactive | inactive | inactive | inactive | inactive | inactive |  | inactive |  | inactive
14 | CC(=O)N1C[C@H](O)C[C@H]1C(=O)O | inactive | inactive | inactive | inactive | inactive | inactive | inactive | inactive | inactive | inactive | inactive | inactive | inactive | inactive | inactive | inactive | inactive | inactive | inactive | 
